# Data taken from PubChem BioAssay (NCATS).
# Results filed as inconclusive are left out. A number with no mark means an inactive call. Calls of active or inactive are those of the source. Calls follow the shape of the dose curve; as a rule, active = well fitted curve in the direction sought with a large enough effect; inconclusive = small, poorly fitted or top-dose-only effect, or another doubt; inactive = no such curve, though single readings can be large; an effect the other way counts as inactive or inconclusive.
# Target: Aldehyde dehydrogenase, mitochondrial (Homo sapiens) (UniProt P05091)
# Test: qHTS for Inhibitors of the Aldehyde Dehydrogenase Family (ALDH2) Primary screen (AID 2061308);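 also: plate controls were vehicle for no effect and reference inhibitor for full effect; nearly all actives have a fitted effect of over 55% in size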
# Details: ALDH2 enzyme inhibition qHTS, 1536-well; series mostly up to 56 µM; activity change, negative = inhibition: at the top concentration
SMILES,"activity change, negative = inhibition",Potency
CCOc1ccc(C(=O)Nc2ccc(-c3nn[nH]n3)cc2)cc1[N+](=O)[O-],3.56%,
COc1ccc(C2=Nn3c(nnc3-c3ccccc3OC)SC2)cc1OCC1CC1,10.7%,
O=C(Nc1cc(C(F)(F)F)ccc1Cl)C(O)Cc1ccccc1 (stereo not given),13.7%,
CNCC(=O)Nc1ccc(Cl)cc1C(=O)c1ccc[nH]1,-18%,
FC(F)(F)c1ccccc1-c1nc(NCC#Cc2cccnc2)c2ccccc2n1,,inactive
COCCNC(=O)Nc1ccc2nc(-c3cccs3)c(-c3cccs3)nc2c1,-17.4%,
Cc1sc(NC(=O)Cc2ccc3c(c2)OCO3)nc1-c1ccc2c(c1)CCN2C(=O)c1ccccc1C(F)(F)F,-4.81%,
CC(C)(C)c1ccc(CSc2nc3ncc(Br)cc3[nH]2)cc1,9.22%,
COc1ccc(C(=O)Nc2ccc(-c3nc4ccccc4[nH]3)cc2)cc1OC,-8.32%,
O=C(OCC#CCSc1nnc(-c2ccc(F)cc2)o1)c1ccc(F)cc1,1.17%,
Cc1cc2c(s1)c1cnn(Cc3ccc(Cl)c(Cl)c3)c(=O)c1n2C,-14.7%,
c1ccc2sc(-c3csc4c3CCNC4)nc2c1,6.72%,
COc1cccc(CNc2ccc(S(=O)(=O)Nc3nc4ccccc4o3)cc2)c1O,-12%,
Cc1cc(NC(=O)Nc2nnc(C3CCCCC3)s2)ccc1Br,5.61%,
Cc1ccc(S(=O)(=O)Nc2cnccc2C(=O)Nc2nc3ccccc3s2)cc1,-8.04%,
Cc1cc(C)nc(NC(=S)N2CCN(c3noc4ccccc34)CC2)c1,-6.28%,
CC(=O)c1c(C)[nH]c(C(=O)Nc2ccc(OCCCN(C)C)c(S(=O)(=O)Nc3ccc(Br)cc3)c2)c1C,10.4%,
Oc1ccc(-c2ccccc2F)c2cccnc12,-7.21%,
NC(=O)C1CCN(c2nnc(-c3ccc(Br)cc3)s2)CC1,-16%,
COc1ccc2cc3cc(C(=O)Nc4ccc(F)cc4)sc3nc2c1,-2.94%,

SMILES,"activity change, negative = inhibition",Potency
CCc1ccc(NC(=O)c2cnn3c(C)cc(C)nc23)cc1,7.35%,
CC(=O)c1ccc(N2CCN(S(=O)(=O)c3ccc4c(c3)CCCN4C(C)=O)CC2)cc1,47.3%,
O=S(=O)(Nc1ccccc1)c1ccc(O)c2ncccc12,-10%,
CCOc1ccc(CCNC(=O)c2cc3ccccc3n2Cc2cc(C)cc(C)n2)cc1OCC,10.5%,
CCOc1ccc(CCNC(=O)c2cc3sccc3n2C)cc1OCC,-15.4%,
C[C@@H](NC(c1ccc(F)cc1)c1ccc2cccnc2c1O)c1ccccc1 (stereo not given in full),-25.6%,
COc1cc(O)c(C(CC(=O)N2CCCC2)c2ccc3c(c2)OCO3)c(OC)c1 (stereo not given),-27% [at 114 µM],
O=C(OCC#CCSc1nnc(-c2cccc3ccccc23)o1)c1cc(F)c(F)c(F)c1,-13.3%,
CC(=O)c1ccc(N2CCN(S(=O)(=O)c3ccc4c(c3)CC(=O)N4)CC2)cc1,-6.98% [at 114 µM],
CCOc1ccccc1-c1nnc2n1N=C(c1ccccc1OC)CS2,4.58%,
FC(F)(F)c1ccccc1-c1nccc(NCc2ccc(-c3cccnc3)cc2)n1,19.5%,
COc1ccc(C(=O)N(Cc2ccccc2)Cc2ccccc2)c(O)c1,0.291%,
Cc1ccc(-c2cc(C(=O)Nc3cccc(Cl)c3)c3ccccc3n2)cc1C,2.47%,
O=S(=O)(Nc1ccc(S(=O)(=O)Nc2nccs2)cc1)c1ccc2ccccc2c1,6.64%,
CCOC(=O)c1cccc(NC(=O)Nc2nnc(-c3ccncc3)s2)c1,-0.112%,
Cc1cccc(-n2cnc3cc(C(=O)N4CCN(C)CC4)ccc32)c1,-15.6%,
CC(C)c1ccccc1-c1ncc(F)c(NCc2ccc(-c3ccn[nH]3)cc2)n1,-8.67%,
Cc1cc(Nc2ncc3cc(-c4c(Cl)cccc4Cl)c(=O)n(C)c3n2)ccc1F,1.66%,
COc1ccc2nc(-c3ccc(C#N)cc3)sc2c1,19.6%,
Fc1cc(Nc2nc(-c3ccncc3)nc3ccccc23)ccc1-c1cn[nH]c1,1.99%,

# Target: Retinaldehyde dehydrogenase 3 (Homo sapiens) (UniProt P47895)
# Test: qHTS for Inhibitors of the Aldehyde Dehydrogenase Family (ALDH1A3) Primary screen (AID 2061315);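 also: plate controls were DMSO vehicle for no effect and reference inhibitor for full effect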
# Details: ALDH inhibition qHTS; series mostly up to 56 µM; activity change, negative = inhibition: at the top concentration
SMILES,"activity change, negative = inhibition",Potency
CCOc1ccc(C(=O)Nc2ccc(-c3nn[nH]n3)cc2)cc1[N+](=O)[O-],0.638%,
COc1ccc(C2=Nn3c(nnc3-c3ccccc3OC)SC2)cc1OCC1CC1,16.8%,
O=C(Nc1cc(C(F)(F)F)ccc1Cl)C(O)Cc1ccccc1 (stereo not given),2.31%,
CNCC(=O)Nc1ccc(Cl)cc1C(=O)c1ccc[nH]1,3.85%,
FC(F)(F)c1ccccc1-c1nc(NCC#Cc2cccnc2)c2ccccc2n1,,inactive
COCCNC(=O)Nc1ccc2nc(-c3cccs3)c(-c3cccs3)nc2c1,-13.5%,
Cc1sc(NC(=O)Cc2ccc3c(c2)OCO3)nc1-c1ccc2c(c1)CCN2C(=O)c1ccccc1C(F)(F)F,-3.98%,
CC(C)(C)c1ccc(CSc2nc3ncc(Br)cc3[nH]2)cc1,-2.95%,
COc1ccc(C(=O)Nc2ccc(-c3nc4ccccc4[nH]3)cc2)cc1OC,-12.3%,
O=C(OCC#CCSc1nnc(-c2ccc(F)cc2)o1)c1ccc(F)cc1,-5.68%,
Cc1cc2c(s1)c1cnn(Cc3ccc(Cl)c(Cl)c3)c(=O)c1n2C,-5.92%,
c1ccc2sc(-c3csc4c3CCNC4)nc2c1,-23.2%,
COc1cccc(CNc2ccc(S(=O)(=O)Nc3nc4ccccc4o3)cc2)c1O,-14%,
Cc1cc(NC(=O)Nc2nnc(C3CCCCC3)s2)ccc1Br,8.47%,
Cc1ccc(S(=O)(=O)Nc2cnccc2C(=O)Nc2nc3ccccc3s2)cc1,8.12%,
Cc1cc(C)nc(NC(=S)N2CCN(c3noc4ccccc34)CC2)c1,-2.77%,
CC(=O)c1c(C)[nH]c(C(=O)Nc2ccc(OCCCN(C)C)c(S(=O)(=O)Nc3ccc(Br)cc3)c2)c1C,6.94%,
Oc1ccc(-c2ccccc2F)c2cccnc12,-3.51%,
NC(=O)C1CCN(c2nnc(-c3ccc(Br)cc3)s2)CC1,-5.76%,
COc1ccc2cc3cc(C(=O)Nc4ccc(F)cc4)sc3nc2c1,-5.22%,

SMILES,"activity change, negative = inhibition",Potency
CCc1ccc(NC(=O)c2cnn3c(C)cc(C)nc23)cc1,-1.94%,
CC(=O)c1ccc(N2CCN(S(=O)(=O)c3ccc4c(c3)CCCN4C(C)=O)CC2)cc1,-10.1%,
O=S(=O)(Nc1ccccc1)c1ccc(O)c2ncccc12,-10%,
CCOc1ccc(CCNC(=O)c2cc3ccccc3n2Cc2cc(C)cc(C)n2)cc1OCC,-3.35%,
CCOc1ccc(CCNC(=O)c2cc3sccc3n2C)cc1OCC,-2.39%,
C[C@@H](NC(c1ccc(F)cc1)c1ccc2cccnc2c1O)c1ccccc1 (stereo not given in full),,inactive
COc1cc(O)c(C(CC(=O)N2CCCC2)c2ccc3c(c2)OCO3)c(OC)c1 (stereo not given),-35.8% [at 114 µM],
O=C(OCC#CCSc1nnc(-c2cccc3ccccc23)o1)c1cc(F)c(F)c(F)c1,19.7%,
CC(=O)c1ccc(N2CCN(S(=O)(=O)c3ccc4c(c3)CC(=O)N4)CC2)cc1,-20% [at 114 µM],
CCOc1ccccc1-c1nnc2n1N=C(c1ccccc1OC)CS2,1.81%,
FC(F)(F)c1ccccc1-c1nccc(NCc2ccc(-c3cccnc3)cc2)n1,-11.8%,
COc1ccc(C(=O)N(Cc2ccccc2)Cc2ccccc2)c(O)c1,1.83%,
Cc1ccc(-c2cc(C(=O)Nc3cccc(Cl)c3)c3ccccc3n2)cc1C,1.19%,
O=S(=O)(Nc1ccc(S(=O)(=O)Nc2nccs2)cc1)c1ccc2ccccc2c1,-1.1%,
CCOC(=O)c1cccc(NC(=O)Nc2nnc(-c3ccncc3)s2)c1,-5.82%,
Cc1cccc(-n2cnc3cc(C(=O)N4CCN(C)CC4)ccc32)c1,0.211%,
CC(C)c1ccccc1-c1ncc(F)c(NCc2ccc(-c3ccn[nH]3)cc2)n1,-5.46%,
Cc1cc(Nc2ncc3cc(-c4c(Cl)cccc4Cl)c(=O)n(C)c3n2)ccc1F,-0.485%,
COc1ccc2nc(-c3ccc(C#N)cc3)sc2c1,-9.78%,
Fc1cc(Nc2nc(-c3ccncc3)nc3ccccc23)ccc1-c1cn[nH]c1,7.78%,
